Assay [1] is described as follows: NCI Yeast Anticancer Drug Screen. Data for the rad50 strain (AID 155).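 Further: 0% = growth of vehicle-only cultures of the same strain.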 The note with it: S. cerevisiae rad50 strain growth inhibition; at 50.0 µM; hits give high values. Put shortly: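 Inhibition values express reduced yeast growth in compound-treated cultures relative to vehicle-treated controls.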
A short description of assay [2]: NCI Yeast Anticancer Drug Screen. Data for the mec2-1 strain (AID 157). The conditions noted are these: S. cerevisiae mec2-1 strain, at 50.0 µM, hits give high values. Put shortly: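 Strain: mec2-1 (DNA repair/cell cycle alteration). Compound exposure, then growth measured; inhibition expressed relative to vehicle.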
A short description of assay [3]: NCI Yeast Anticancer Drug Screen. Data for the sgs1 mgt1 strain (AID 161).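 Further: 0% = growth of cultures given vehicle only.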 The note with it: S. cerevisiae sgs1 mgt1 strain, at 50.0 µM, hits give high values. The method in brief: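 Inhibition of yeast growth, normalised to vehicle-treated controls, is reported for a strain bearing genetic alterations in DNA damage repair.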
Assay [4] in a line: NCI Yeast Anticancer Drug Screen. Data for the cln2 rad14 strain (AID 165).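 Further: 0% = growth equal to vehicle treated cultures.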 The conditions noted are these: S. cerevisiae cln2 rad14 strain, at 50.0 µM, hits give high values. Put shortly:
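Compounds are applied to the cln2 rad14 yeast strain, and growth is then compared with that of vehicle-treated cultures to give inhibition.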

The nature of assay [5]: NCI Yeast Anticancer Drug Screen. Data for the bub3 strain (AID 167). The note with it: S. cerevisiae bub3 mutant strain, at 50.0 µM, hits give high values. The method in brief:
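Steps: expose the mutant yeast strain to compound; grow alongside vehicle-treated cultures; measure growth; express inhibition against the vehicle cultures.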

Assay [6] can be described thus: NCI Yeast Anticancer Drug Screen. Data for the mlh1 rad18 strain (AID 175). The note with it: S. cerevisiae mlh1 rad18 strain growth inhibition; at 50.0 µM; hits give high values. Put shortly: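 Read-out is yeast growth inhibition, calculated against vehicle-only controls. The compound was applied to a strain engineered with DNA damage repair alterations.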

SMILES strings stand for the structures. Compounds without any hit were thinned out: in the full panel of roughly 79,000, 15% have a hit. Values without a mark were called inactive. Calls of active or inactive are those of the source. No stated cut-off is given here; in the data, active means growth inhibition above about 70%; inactive means the rest.

As to `O=C(c1ccc(Cl)cc1)N1CCCCC1`, the growth inhibition in assay [1] is 1.05%; in assay [2] it was 2.85%; in assay [3], -17.6%; in assay [4], -0.65%; in assay [5], -7.15%; in assay [6] it was -5.8%.

As for `C=C1CC2(OC1=O)C(=O)N(C)c1ccc(I)cc12` (configuration not stated), the growth inhibition in assay [1] is 91.3% (active); in assay [2], 93.2% (active); in assay [3] it was 92.1% (active); in assay [4], 90.5% (active); in assay [5] it was 91.5% (active); in assay [6], 91.2% (active).

With `CC(=O)N(C)N=Nc1ccc(C)cc1`, the growth inhibition in assay [1] was 3.7%; in assay [2] it was -23.6%; in assay [3], -13.6%; in assay [4], 4%; in assay [5], 0.1%; in assay [6] it was -4.05%.

As to `COc1cccc(N=CNc2cccc(OC)c2)c1`, the growth inhibition in assay [1] was -36.2%; in assay [2] it was -34.7%; in assay [3], -17.4%; in assay [4], 8.55%; in assay [5], -11.8%; in assay [6], -27.9%.

For `Cc1ccc(N)c(S(=O)(=O)O)c1`, the growth inhibition is -4.85% in assay [1]; 4.35% in assay [2]; 0.75% in assay [3]; -53.9% in assay [4]; 8.85% in assay [5]; -13.2% in assay [6].

For `O=Cc1ccc(O)c(O)c1`, the growth inhibition in assay [1] was 17.6%; in assay [2], -6.5%; in assay [3], 11.6%; in assay [4], 7.75%; in assay [5], 4.05%; in assay [6] it was 18.9%.

`COc1ccc(C)cc1NC(=O)SC(C)C`: the growth inhibition in assay [1] is -9.75%; in assay [2], -18.9%; in assay [3] it was 9.4%; in assay [4], -5.2%; in assay [5], 18.4%; in assay [6], 6.1%.

For the compound `CSCC[C@@H]1C(=O)N(C)[C@H](C(C)(C)C)N1C(=O)c1ccccc1`, the growth inhibition in assay [1] is -0.9%; in assay [2] it was -12.4%; in assay [3] it was -7.05%; in assay [4], 0.6%; in assay [5], 44.7%; in assay [6] it was -13.4%.

As to `S=c1nc2[nH]c3ccccc3c2n[nH]1`, the growth inhibition is 8.45% in assay [1]; -17.9% in assay [2]; -5.65% in assay [3]; -7.3% in assay [4]; -8.95% in assay [5]; 6.45% in assay [6].

As to `OCc1cccnc1`, the growth inhibition was -6.3% in assay [1]; -36.9% in assay [2]; 15.3% in assay [3]; 9.55% in assay [4]; -18.5% in assay [5]; 5.75% in assay [6].

Regarding `CCCCCCCCCCCCSC1=C(Cl)C(=O)C(OC)=C(OC)C1=O`, the growth inhibition in assay [1] was 23.3%; in assay [2], -18.1%; in assay [3], 1.5%; in assay [4], 4.75%; in assay [5] it was -7.2%; in assay [6], 38%.

Consider `C=C1C(=O)C2CCN1CC2`, for which the growth inhibition in assay [1] was 1.05%; in assay [2], -15.8%; in assay [3], -15.8%; in assay [4], 2.95%; in assay [5] it was -18.1%; in assay [6], -21.2%.

As for `CCCOCc1cn[nH]n1`, the growth inhibition in assay [1] is -9.7%; in assay [2], 5.25%; in assay [3] it was 8.3%; in assay [4] it was -8.85%; in assay [5], -8.95%; in assay [6], -2.35%.

With `CC1=CC(=Nc2ccc(N(C)C)cc2)C=C(C)C1=O`, the growth inhibition was -14.5% in assay [1]; -21.1% in assay [2]; -5.1% in assay [3]; -38.1% in assay [4]; 20.2% in assay [5]; -12.4% in assay [6].

As for `Oc1cc2ccccc2c(-c2c(O)c(O)cc3ccccc23)c1O`, the growth inhibition was 89.5% (active) in assay [1]; 85% (active) in assay [2]; 83.7% (active) in assay [3]; 83.6% (active) in assay [4]; 87% (active) in assay [5]; 91.7% (active) in assay [6].

In the case of `CCOC(=O)C(CCC#N)(CCC#N)C(=O)OCC`, the growth inhibition in assay [1] was 39.5%; in assay [2], 9.8%; in assay [3], -2.2%; in assay [4] it was -21.3%; in assay [5] it was 12.6%; in assay [6] it was 38.7%.

As to `CCOC(=O)C(COS(C)(=O)=O)(COS(C)(=O)=O)C(=O)OCC`, the growth inhibition is -24.4% in assay [1]; -22.9% in assay [2]; -21.4% in assay [3]; -2.05% in assay [4]; -2.35% in assay [5]; -6.1% in assay [6].

As to `O=C(c1cccc(C(=O)c2ccc3c4c(cccc24)C(=O)N(c2ccccc2)C3=O)c1)c1ccc2c3c(cccc13)C(=O)N(c1ccccc1)C2=O`, the growth inhibition was -35.5% in assay [1]; -36.8% in assay [2]; -23.1% in assay [3]; 12.1% in assay [4]; -25.4% in assay [5]; -20.8% in assay [6].

As for `CC(=O)OC(C)c1cccc(C#N)c1` (configuration not stated), the growth inhibition was 7.15% in assay [1]; -25.4% in assay [2]; 6.2% in assay [3]; -8.9% in assay [4]; -2.95% in assay [5]; 22% in assay [6].

Turning to `CN(C)Cc1ccccn1`, the growth inhibition in assay [1] is 1.1%; in assay [2], -17%; in assay [3], -4.25%; in assay [4], -5.75%; in assay [5], -13.4%; in assay [6], 2.55%.

Turning to `CC(C)(C)CC1(C)NC(=O)NC1=O` (configuration not stated), the growth inhibition in assay [1] is -7.3%; in assay [2], 8.25%; in assay [3] it was 13.1%; in assay [4], -58.2%; in assay [5], 7.25%; in assay [6], 8.45%.

For `COc1cc(C(=O)N2CCN(c3ccccc3)CC2)c2ccccc2n1`, the growth inhibition in assay [1] was -3.8%; in assay [2] it was 3.8%; in assay [3] it was 10.7%; in assay [4] it was 18.5%; in assay [5] it was 9.2%; in assay [6], 3.1%.

These data come from PubChem BioAssay (NCI).
